Test results published in the supplement of paper PMC7156485.
± gives the standard deviation of the averaged measurements.

Columns and labels:
Settings in all cases: concentration: 10 µM; 24 h
HCC1569 [1] = test: cell number relative to DMSO (% of DMSO); higher = more cells (less growth inhibition / toxicity)
Procedure, shortened: (§1)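 H1.0 nuclear intensity or cell number is stated as percent of the plate control, based on the median of replicates, and HCC1569 values were smoothed for positional effects. These came from HCC1569 and TDF cells treated with compounds at 10 µM for 24 h at 37 °C in triplicate, then fixed in 3.7% formaldehyde and stained with a rabbit anti-H1.0 antibody, an AlexaFluor 647 secondary and DAPI.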

TDF [2] = test: as above
Procedure, shortened: as §1

TDF [3] = test: H1.0 immunofluorescence intensity relative to DMSO (% of DMSO); higher = stronger H1.0 induction, active = 120 or more
Procedure, shortened: as §1

HCC1569 [4] = test: H1.0 immunofluorescence intensity relative to DMSO (% of DMSO); higher = stronger H1.0 induction, active = 140 or more
Procedure, shortened: as §1
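Wherever H1.0 immunofluorescence intensity relative to DMSO is given: TDF is a line of transformed human dermal fibroblasts of mesenchymal origin.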
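Wherever cell number relative to DMSO is given: TDF denotes transformed human dermal fibroblasts of mesenchymal origin.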

For `CN1[C@@H]2CC[C@H]1C[C@@H](OC(=O)[C@H](CO)c1ccccc1)C2` [L-Hyoscyamine], the cell number (HCC1569 [1]) was 100, the cell number (TDF [2]) was 117 and the H1.0 immunofluorescence intensity (TDF [3]) was 95 (inactive). For the same compound, the H1.0 immunofluorescence intensity (HCC1569 [4]) was 96.2 (inactive).
With `CC(O)C(C)OC(=O)C1CC2c3cccc4c3c(cn4C(C)C)CC2N(C)C1.O=C(O)C=CC(=O)O` (configuration not stated) [LY-53,857 maleate] the cell number (HCC1569 [1]) was 107, the cell number (TDF [2]) was 107 and the H1.0 immunofluorescence intensity (TDF [3]) was 96.5 (inactive). The H1.0 immunofluorescence intensity (HCC1569 [4]) was 90.5 (inactive).
In the case of `CC12CCC3C(CCC4CC(O)CCC43C)C1CCC2=O` (configuration not stated) [Androsterone], the cell number (HCC1569 [1]) is reported as 95, the cell number (TDF [2]) is reported as 113 and the H1.0 immunofluorescence intensity (TDF [3]) is reported as 91.7 (inactive). The H1.0 immunofluorescence intensity (HCC1569 [4]) was 107 (inactive).
In the case of `O=c1c2ccccc2[se]n1-c1ccccc1` [Ebselen], the cell number (HCC1569 [1]) is reported as 102.1 ± 0.14, the cell number (TDF [2]) is reported as 97.7 ± 1.2 and the H1.0 immunofluorescence intensity (TDF [3]) is reported as 102 (inactive). The H1.0 immunofluorescence intensity (HCC1569 [4]) was 114 (inactive).
With `COc1ccc2[nH]cc(CCN)c2c1.Cl` [O-Methylserotonin hydrochloride] the cell number (HCC1569 [1]) was 96.9, the cell number (TDF [2]) was 97.6 and the H1.0 immunofluorescence intensity (TDF [3]) was 89.1 (inactive). For the same compound, the H1.0 immunofluorescence intensity (HCC1569 [4]) was 106 (inactive).
In the case of `CC1C=CC=CCCC=CC=CC=CC=CC(OC2OC(C)C(O)C(N)C2O)CC2OC(O)(CC(O)C(O)CCC(O)CC(O)CC(O)CC(=O)OC(C)C(C)C1O)CC(O)C2C(=O)O` (configuration not stated) [Nystatin], the cell number (HCC1569 [1]) is reported as 101, the cell number (TDF [2]) is reported as 105 and the H1.0 immunofluorescence intensity (TDF [3]) is reported as 103 (inactive). The H1.0 immunofluorescence intensity (HCC1569 [4]) was 104 (inactive).
`Cl.N[C@@H](CCl)C(=O)O` [beta-Chloro-L-alanine hydrochloride] was tested, and the cell number (HCC1569 [1]) was 101, the cell number (TDF [2]) was 97.8 and the H1.0 immunofluorescence intensity (TDF [3]) was 92.7 (inactive). For the same compound, the H1.0 immunofluorescence intensity (HCC1569 [4]) was 91.9 (inactive).
With `CCC(C)C(=O)OC1C(O)C2C(CN3CC(C)CCC3C2(C)O)C2CC34OC5(O)C(OC(=O)C(C)(O)C(C)O)CCC3(C)C5C(OC(C)=O)C(OC(C)=O)C4C21O` (configuration not stated) [Protoveratrine B] the cell number (HCC1569 [1]) was 104, the cell number (TDF [2]) was 97.9 and the H1.0 immunofluorescence intensity (TDF [3]) was 106 (inactive). For the same compound, the H1.0 immunofluorescence intensity (HCC1569 [4]) was 93.2 (inactive).
